Potency data for one molecule are collected here from PubChem BioAssay AID447 (National Center for Advancing Translational Sciences (NCATS), 2006).

Structures are written as SMILES. Screen size: about 69,000 compounds; fewer than 10 were called active. About 100% were inconclusive and are not listed. How the calls were made is not given here. The list shows a part of the results.

Sequence of UDP-N-acetylglucosamine--peptide N-acetylglucosaminyltransferase 110 kDa subunit (Homo sapiens) (O15294 whole entry, looked up): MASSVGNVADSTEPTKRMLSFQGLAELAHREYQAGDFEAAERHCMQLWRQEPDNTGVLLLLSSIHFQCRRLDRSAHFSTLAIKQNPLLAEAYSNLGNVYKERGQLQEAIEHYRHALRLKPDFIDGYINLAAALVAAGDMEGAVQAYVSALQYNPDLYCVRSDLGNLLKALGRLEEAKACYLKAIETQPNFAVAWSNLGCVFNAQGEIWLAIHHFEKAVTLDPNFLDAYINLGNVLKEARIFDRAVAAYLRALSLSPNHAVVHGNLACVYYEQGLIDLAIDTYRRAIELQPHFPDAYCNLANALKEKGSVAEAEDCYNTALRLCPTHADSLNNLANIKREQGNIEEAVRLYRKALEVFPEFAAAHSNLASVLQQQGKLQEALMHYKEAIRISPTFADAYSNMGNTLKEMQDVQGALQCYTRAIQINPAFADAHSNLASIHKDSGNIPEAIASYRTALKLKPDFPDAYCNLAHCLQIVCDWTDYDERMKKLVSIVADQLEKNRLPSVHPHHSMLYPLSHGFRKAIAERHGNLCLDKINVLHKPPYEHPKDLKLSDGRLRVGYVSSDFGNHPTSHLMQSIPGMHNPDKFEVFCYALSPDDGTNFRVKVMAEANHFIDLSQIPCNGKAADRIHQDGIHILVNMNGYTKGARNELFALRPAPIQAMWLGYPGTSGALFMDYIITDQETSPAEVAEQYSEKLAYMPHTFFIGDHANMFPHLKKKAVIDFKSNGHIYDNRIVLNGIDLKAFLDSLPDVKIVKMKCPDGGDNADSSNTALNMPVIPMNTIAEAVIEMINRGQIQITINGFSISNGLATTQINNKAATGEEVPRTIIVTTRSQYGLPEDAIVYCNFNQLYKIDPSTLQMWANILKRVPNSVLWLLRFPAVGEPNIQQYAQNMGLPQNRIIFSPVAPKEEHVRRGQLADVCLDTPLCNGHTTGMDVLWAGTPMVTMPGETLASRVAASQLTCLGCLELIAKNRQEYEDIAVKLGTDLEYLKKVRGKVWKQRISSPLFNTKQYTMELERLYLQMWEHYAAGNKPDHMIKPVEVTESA

This test concerns the target UDP-N-acetylglucosamine--peptide N-acetylglucosaminyltransferase 110 kDa subunit (Homo sapiens) (UniProt O15294). The test can be described thus: O-Glc NAc Transferase (sOGT). Conditions: sOGT fluorescence polarization UDP-GlcNAc probe displacement. From the text: NIH Molecular Libraries Screening Centers Network [MLSCN]
NIH Chemical Genomics Center [NCGC]
Suzanne Walker [Harvard Medical School]
OGT is the sole enzyme that mediates the attachment of O-GlcNAc groups to serine and threonine residues in the nucleus and cytoplasm of eukaryotic cells, and no specific inhibitors are known. This type of glycosylation is involved in signal transduction and plays a key role in many essential cellular processes. High O-GlcNAc levels have been correlated to insulin resistance and type 2 diabetes. In addition to elucidating the role of O-GlcNAc in cellular processes, inhibitors of OGT might be useful in studying and perhaps treating type 2 diabetes. Since HTS-amenable direct assay for OGT activity is currently unavailable, a simpler substrate-displacement screen was performed. The signal measured is based on the change in fluorescence polarization of a fluorescein-labeled UDP-GlcNAc upon displacement from its complex with OGT. Recombinant truncated version of the enzyme, sOGT, as well as labeled probe, were made available by Suzanne Walker and Benjamin Gross, Harvard Medical School. […]
Three uL of reagents were dispensed to 1536-well Greiner black plates. […] The plates were incubated for 15 min at room temperature, and then read on ViewLux (Perkin-Elmer) High-throughput CCD imager using fluorescein polarization filter set and 45 seconds exposure time. […]
In general terms: Fluorescence polarisation rises when a labelled molecule tumbles more slowly, as on binding a larger partner.
Consider `O=C1CCCN1CC#CCN1CCCC1`, for which the Potency is 29.9 µM (active).
